Results reported in PubChem BioAssay (EPA / NIEHS).
The source made the active and inactive calls. Rule for the calls: active = hit-call score of the fitted dose curve at least 0.9, where 1 is the maximum; inactive = score below 0.9.

Test: CCTE_Shafer_MEA_acute_network_burst_percentage: CCTE's Neural Acute Assay for Percentage of Network Bursts, Shafer Lab (AID 2284022);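 note: curves fitted for loss so actives lower network burst percentage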
Description: CCTE_Shafer_MEA_acute assay is conducted using Axion Biosystems 48 well microelectrode array (MEA) plates and Maestro recording system. Each well of the MEA plate contains a grid of 16 microelectrodes embedded in the culture surface. Electrically active cells, such as neurons, can be cultured over the electrodes, and electrical activity in these cells can be recorded extracellularly. The spontaneous firing of neurons is captured from each electrode on a microsecond timescale providing both temporally and spatially precise data. […] The CCTE_Shafer_MEA_acute assay uses primary cultures of rat cortical neurons. As these cultures mature over time, neural networks develop functional activity and form cohesive networks in which electrical activity can be highly coordinated. Baseline 40-minute recordings are made on days post-plating 13 or 15, followed by a secondary 40-minute recording after chemical exposure.CCTE_Shafer_MEA_acute_network_burst_percentage is a component of the CCTE_Shafer_MEA_acute assay. It measures the percent of spikes (action potential firings) in network bursts (temporally-clustered groups of spikes across multiple electrodes) as the number of spikes occuring in network bursts divided by the total number of spikes during a recording in a microelectrode array (MEA) using Axion Biosystems Maestro 768 channel amplifier with the AxIS adaptive spike detector. The recordings before and after chemical treatment are used to calculate a percent change in the network burst percentage in each well.Data from the assay component CCTE_Shafer_MEA_acute_network_burst_percentage was analyzed into 1 assay endpoint. This assay endpoint, CCTE_Shafer_MEA_acute_network_burst_percentage, was analyzed in the negative analysis fitting direction relative to DMSO as the negative control and baseline of activity. Using a type of functional reporter, gain or loss-of-signal activity can be used to understand electrical activity.
Spontaneous activity in the cortical cultures was recorded using an Axion Biosystems Maestro 768 channel amplifier and Axion Integrated Studios (AxIS) v1.8 (or later) software. The amplifier recorded from all channels simultaneously (gain = 1200 x; sampling rate = 12.5 kHz/channel): raw signals were filtered with a Butterworth band-pass filter (300-5000 Hz), which filters out slower local field potentials leaving only fast potentials, i.e., "spikes", arising from extracellular currents associated with action potentials (Pine 2006; Wheeler and Nam 2011). On-line spike detection of filtered signals was conducted with the AxIS adaptive spike detector, using a threshold of 8x the root mean squared (rms) noise on each channel. Any electrodes with rms noise levels greater than 5 uV were grounded (e.g., no data were recorded). Once grounded, an electrode was grounded for the duration of the experiment. All recordings were conducted at 37 C. Wells were deemed usable if on the day of the exposure >/= 10 electrodes were active (defined as >/= 5 spikes/min). On DIV 13 or 15, a minimum of three wells from one cortical culture preparation were treated with each compound (0.03-40 uM). Prior to recording baseline activity, each mwMEA plate was placed in the Maestro at 37 C and allowed to sit for 20 min while firing rates stabilized. Baseline activity (40 min) was recorded before the addition of each compound. An additional 40 min of spontaneous activity was recorded in the presence of each compound. Changes in network parameters relative to baseline were assessed following compound treatment.

SMILES	outcome	AC50
CCCCCCCC/C=C\CCCCCCCC(=O)OC[C@@H](O)[C@H]1OC[C@H](O)[C@H]1O	inactive	–
Cn1c(=O)c2[nH]cnc2n(C)c1=O	inactive	–
O=S(=O)(O)c1ccc(N=Nc2c(O)ccc3cc(S(=O)(=O)O)ccc23)cc1	inactive	–
CCCCC(CC)C(=O)OCCOCCOCCOC(=O)C(CC)CCCC (stereo not drawn)	inactive	–
COc1cc(C(C)C)c2c(c1)S(=O)(=O)N(COc1cc(=O)n3cccc(OCCN4CCCCC4)c3n1)C2=O	inactive	–
CCCCCCCC1CCC(=O)O1 (stereo not drawn)	inactive	–
OC(CCl)CCl	inactive	–
COc1cc2c(c(OC)c1OC)-c1ccc(OC)c(=O)cc1[C@@H](NC(C)=O)CC2	–	4.03 µM (active)
CC(C)C(=O)Nc1ccc([N+](=O)[O-])c(C(F)(F)F)c1	–	34.4 µM (active)
c1ccc2cc3ccccc3cc2c1	–	0.003 µM (active)
C=CCc1cc(S(=O)(=O)c2ccc(O)c(CC=C)c2)ccc1O	inactive	–
OCc1ccccc1	inactive	–
Cc1ncc([C@@H](CCCCCCc2ccc3c(n2)NCCC3)CC(=O)O)cn1	inactive	–
CC[C@H](C)C(=O)O[C@H]1C[C@H](O)C=C2C=C[C@H](C)[C@H](CC[C@@H](O)C[C@@H](O)CC(=O)O)[C@H]21	inactive	–
COCc1nnc(-c2ccc[n+]([O-])c2)n1-c1c(Cl)c(Cl)cc2[nH]c(=O)c(=O)[nH]c12	–	29.2 µM (active)
CCc1ccc(O)c(C(C)(C)C)c1	inactive	–
CCCc1ccccc1	inactive	–
c1ccc(C(O[C@@H]2CCCN(CCc3ccc4c(c3)OCO4)C2)c2ccccc2)cc1	inactive	–
